Data: PubChem BioAssay (Tox21)
Records with an inconclusive call do not appear. Active and inactive are the calls of the source. Unless noted, calls follow the shape of the full dose curve.

Key:
[1] = Nuclear factor erythroid 2-related factor 2/antioxidant responsive element (Nrf2/ARE) small molecule agonists: qHTS cell viability counter screen in human keratinocytes (AID 1919968; active = well fitted curve in the direction sought with a large enough effect in the repeat runs; an effect the other way counts as inactive or inconclusive; also: nearly all actives have a fitted effect of over 55% in size; also: potency is read from the fitted curve at half-maximal effect)
Method in brief: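 CellTiter-Fluor fluorescence, read 1 h after reagent, gave viability in the same wells as the ARE-luciferase assay. KeratinoSens cells (1,500/well) had 23 h compound exposure at 37 C/5% CO2 following 5 h plating.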

[2] = Nuclear factor erythroid 2-related factor 2/antioxidant responsive element (Nrf2/ARE) small molecule agonists: luciferase reporter gene qHTS assay in human keratinocytes (AID 1919969); also: nearly all actives have a fitted effect of over 35% in size
[3] = biological target: KiSS-1 receptor (Homo sapiens) (UniProt Q969F8); assay: Human kisspeptin (KISS1R) small molecule agonists, calcium flux assay in KISS1R-HEK293 cells (AID 1920064; active = well fitted curve in the direction sought with a large enough effect in the repeat runs; an effect the other way counts as inactive or inconclusive)
Sequence of KiSS-1 receptor (Homo sapiens) (Q969F8 whole entry, looked up): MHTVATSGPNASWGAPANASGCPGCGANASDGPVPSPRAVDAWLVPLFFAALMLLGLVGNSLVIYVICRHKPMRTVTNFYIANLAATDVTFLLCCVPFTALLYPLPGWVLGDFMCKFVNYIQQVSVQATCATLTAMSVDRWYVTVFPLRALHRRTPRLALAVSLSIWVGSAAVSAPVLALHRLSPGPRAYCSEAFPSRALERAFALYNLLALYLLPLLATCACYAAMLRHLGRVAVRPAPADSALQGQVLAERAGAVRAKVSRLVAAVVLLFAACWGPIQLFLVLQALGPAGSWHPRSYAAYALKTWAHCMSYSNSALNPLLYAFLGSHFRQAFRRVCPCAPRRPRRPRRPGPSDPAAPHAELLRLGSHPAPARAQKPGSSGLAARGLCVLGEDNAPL
Method in brief: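 Agonist mode: intracellular calcium rise tracked at 1 s intervals over 3 min (480/540 nm) immediately after compound addition to dye-loaded KISS1R-HEK293 stable cells. Each compound tested at 15 concentrations in triplicate.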

[4] = G protein-coupled receptor (GPCR) small molecule agonists, calcium flux assay: HEK293 wild type cell line counter screen (AID 1920065)
Method in brief: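 Calcium flux counter screen: compound added in agonist mode at 15 concentrations in triplicate to dye-loaded parental HEK293 cells. Fluorescence (480/540) read kinetically for 3 min; ATP served as positive control.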

[5] = p53 small molecule agonists, cell-based qHTS assay with human liver microsomes (AID 1963577)
Method in brief: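 p53RE-bla reporter cells were pre-incubated 5 h at 37 C, then treated with compounds plus human liver microsomes (0.5 mg/mL final) and NADPH (0.5 mg/mL final) for 16 h at 37 C. Beta-lactamase activity was read by LiveBLAzer fluorescence after 2 h at room temperature.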

[6] = p53 small molecule agonists, cell-based qHTS assay with rat liver microsomes (AID 1963578)
Method in brief: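 p53RE-bla cells were exposed to compounds together with rat liver microsomes (0.5 mg/mL final) and NADPH (0.5 mg/mL final) for 16 h at 37 C, then read by LiveBLAzer beta-lactamase fluorescence after 2 h at room temperature.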

[7] = p53 small molecule agonists, cell-based qHTS assay with human liver microsomes: qHTS cell viability counter screen (AID 1963579); also: nearly all actives have a fitted effect of over 45% in size; also: potency is read from the fitted curve at half-maximal effect
Method in brief: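 p53RE-bla cells (4,000/well) were pre-incubated 5 h at 37 C, then given compounds in DMSO plus human liver microsomes (0.5 mg/mL final) and NADPH (0.5 mg/mL final) for 16 h at 37 C. Viability was read by CellTiter-Glo luminescence.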

[8] = p53 small molecule agonists, cell-based qHTS assay: qHTS cell viability counter screen (AID 1963581); also: nearly all actives have a fitted effect of over 45% in size
Method in brief: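 Counter screen read by CellTiter-Glo luminescence (ATP content, 30 min at room temperature), run in the same wells as the beta-lactamase reporter read. HCT-116 p53RE-bla cells saw compounds for 16 h at 37 C.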

[9] = p53 small molecule agonists, cell-based qHTS assay (AID 1963582; active = well fitted activation curve with a large enough effect in the signal ratio in the repeat runs, not every such curve was filed as active; the % refers to the signal ratio)
Method in brief: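 Read-out is beta-lactamase FRET fluorescence after 2 h at room temperature with LiveBLAzer B/G substrate. p53 response element-bla cells were treated 16 h at 37 C with compounds in DMSO, added 5 h after seeding.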

[10] = biological target: 5-hydroxytryptamine receptor 2A (Homo sapiens) (UniProt P28223); assay: 5-hydroxytryptamine receptor 2A (HTR2A) small molecule antagonists, cell-based qHTS assay (AID 1963586); also: nearly all actives have a fitted effect of over 45% in size
Sequence of 5-hydroxytryptamine receptor 2A (Homo sapiens) (P28223 whole entry, looked up): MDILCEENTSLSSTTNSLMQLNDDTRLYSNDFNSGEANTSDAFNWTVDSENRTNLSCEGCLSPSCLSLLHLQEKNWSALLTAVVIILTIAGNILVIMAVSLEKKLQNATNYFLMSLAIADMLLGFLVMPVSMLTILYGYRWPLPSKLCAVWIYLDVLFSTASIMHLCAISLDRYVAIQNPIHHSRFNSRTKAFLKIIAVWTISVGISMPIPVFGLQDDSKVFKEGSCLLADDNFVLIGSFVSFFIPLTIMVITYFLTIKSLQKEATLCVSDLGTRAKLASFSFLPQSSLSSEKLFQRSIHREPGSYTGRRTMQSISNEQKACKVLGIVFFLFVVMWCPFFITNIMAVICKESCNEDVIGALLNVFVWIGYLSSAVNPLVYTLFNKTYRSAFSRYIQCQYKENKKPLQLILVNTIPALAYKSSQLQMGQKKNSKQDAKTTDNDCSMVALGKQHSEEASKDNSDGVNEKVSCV
Method in brief: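 CHO cells stably expressing human HTR2A were plated for 18 h at 37 C, then loaded with calcium dye for 1 h. Compounds were preincubated 5 min at room temperature before DOI (4 nM solution) was added. Kinetic fluorescence was read for 3 min.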

[11] = biological target: 5-hydroxytryptamine receptor 2A (Homo sapiens) (UniProt P28223); assay: 5-hydroxytryptamine receptor 2A (HTR2A) small molecule agonists, cell-based qHTS assay (AID 1963587); also: nearly all actives have a fitted effect of over 30% in size; also: potency is read from the fitted curve at half-maximal effect
Method in brief: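 CHO cells stably expressing human HTR2A, plated 18 h, loaded with calcium dye 1 h at 37 C. Agonist mode: compounds added and intracellular calcium fluorescence recorded kinetically for 2 min at 1 sec intervals.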

[12] = biological target: Muscarinic acetylcholine receptor M1 (Homo sapiens) (UniProt P11229); assay: Cholinergic receptor muscarinic 1 (CHRM1) small molecule antagonists, cell-based qHTS assay (AID 1963588); also: nearly all actives have a fitted effect of over 40% in size; also: potency is read from the fitted curve at half-maximal effect
Sequence of Muscarinic acetylcholine receptor M1 (Homo sapiens) (P11229 whole entry, looked up): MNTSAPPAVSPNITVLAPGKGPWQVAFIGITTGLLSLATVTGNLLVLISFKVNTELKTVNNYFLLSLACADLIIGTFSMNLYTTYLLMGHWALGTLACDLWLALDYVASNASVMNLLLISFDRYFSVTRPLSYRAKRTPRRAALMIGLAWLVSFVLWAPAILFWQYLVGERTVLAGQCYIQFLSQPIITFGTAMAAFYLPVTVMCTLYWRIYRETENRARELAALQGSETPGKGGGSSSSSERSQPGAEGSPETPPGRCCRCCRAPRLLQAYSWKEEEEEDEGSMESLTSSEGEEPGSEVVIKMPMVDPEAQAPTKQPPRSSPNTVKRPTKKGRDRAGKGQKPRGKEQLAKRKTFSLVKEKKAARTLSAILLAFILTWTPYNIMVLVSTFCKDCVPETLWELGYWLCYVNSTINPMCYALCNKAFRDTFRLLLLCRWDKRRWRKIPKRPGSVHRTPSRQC
Method in brief: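 Compounds were tested at 15 concentrations in three independent runs. Dye-loaded CHRM1-CHO cells were exposed 5 min at room temperature before stimulation by acetylcholine added at 50nM. Intracellular calcium was read kinetically on FDSS for 3 min.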

[13] = biological target: Muscarinic acetylcholine receptor M1 (Homo sapiens) (UniProt P11229); assay: Cholinergic receptor muscarinic 1 (CHRM1) small molecule agonists, cell-based qHTS assay (AID 1963589); also: nearly all actives have a fitted effect of over 35% in size
Method in brief: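 Agonist-mode calcium-flux screen: compounds at 15 concentrations, three independent runs, were pin-transferred onto dye-loaded human CHRM1-CHO cells. Fluorescence was then recorded kinetically every second over minutes.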

[14] = cAMP Responsive Elements (CRE) small molecule agonists, cell-based qHTS assay (AID 1963590)
Method in brief: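 Agonist mode: compound added to CRE-bla HEK 293T cells (2,000/well, 18 h after plating) for 3 h at 37 C/5% CO2. Reporter activity detected via FRET beta-lactamase substrate, 2 h room-temperature loading.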

[15] = cAMP Responsive Elements (CRE) small molecule antagonists, cell-based qHTS assay (AID 1963591; active = well fitted inhibition curve with a large enough effect in the signal ratio in the repeat runs, not every such curve was filed as active; the % refers to the signal ratio)
Method in brief: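 Antagonist mode: compounds are added alongside the adenylyl cyclase activator NKH477 (0.25 uM final) to CRE-bla HEK293T cells for 3 h. LiveBLAzer FRET substrate, 2 h at room temperature, reports bla expression.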

[16] = biological target: Beta-2 adrenergic receptor (Homo sapiens) (UniProt P07550); assay: Adrenergic beta2 receptor (ADRB2) small molecule antagonists, cell-based qHTS assay (AID 1963592); also: series mostly up to about 92 µM; nearly all actives have a fitted effect of over 50% in size
Sequence of Beta-2 adrenergic receptor (Homo sapiens) (P07550 whole entry, looked up): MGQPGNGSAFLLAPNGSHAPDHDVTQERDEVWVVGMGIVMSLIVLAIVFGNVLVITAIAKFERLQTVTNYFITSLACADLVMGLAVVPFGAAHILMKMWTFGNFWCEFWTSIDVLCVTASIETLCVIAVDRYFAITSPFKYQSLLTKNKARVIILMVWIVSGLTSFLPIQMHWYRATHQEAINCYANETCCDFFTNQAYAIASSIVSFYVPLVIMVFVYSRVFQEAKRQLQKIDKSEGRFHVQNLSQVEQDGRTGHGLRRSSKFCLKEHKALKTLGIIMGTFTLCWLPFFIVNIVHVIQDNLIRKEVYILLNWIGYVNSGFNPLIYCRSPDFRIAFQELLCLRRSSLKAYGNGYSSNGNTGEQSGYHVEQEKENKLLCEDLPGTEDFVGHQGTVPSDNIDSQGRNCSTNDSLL
Method in brief: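 Assay format: CHO-ADRB2 cells, 18-20hr seeding at 37C/5% CO2, then compound plus 1nM isoproterenol agonist mix for 0.5hr RT. Homogeneous time-resolved fluorescence cAMP detection after 1hr, expressed as 665/615 nm ratio.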

[17] = biological target: D(2) dopamine receptor (Homo sapiens) (UniProt P14416); assay: Dopamine D2 receptor (DRD2) small molecule agonists, cell-based qHTS assay (AID 1963594); also: nearly all actives have a fitted effect of over 35% in size
Sequence of D(2) dopamine receptor (Homo sapiens) (P14416 whole entry, looked up): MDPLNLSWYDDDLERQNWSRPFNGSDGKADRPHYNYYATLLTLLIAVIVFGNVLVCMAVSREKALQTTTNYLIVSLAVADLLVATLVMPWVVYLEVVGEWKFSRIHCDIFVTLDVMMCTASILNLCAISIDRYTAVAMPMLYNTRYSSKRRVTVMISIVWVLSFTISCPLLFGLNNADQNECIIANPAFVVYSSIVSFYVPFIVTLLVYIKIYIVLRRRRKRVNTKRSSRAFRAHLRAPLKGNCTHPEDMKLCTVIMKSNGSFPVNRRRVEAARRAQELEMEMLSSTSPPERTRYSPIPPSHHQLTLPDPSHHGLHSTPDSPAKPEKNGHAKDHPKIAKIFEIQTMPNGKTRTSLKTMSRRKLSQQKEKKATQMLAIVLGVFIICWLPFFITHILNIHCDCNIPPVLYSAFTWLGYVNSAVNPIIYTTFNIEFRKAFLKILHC
Method in brief: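 HEK293 cells stably expressing human DRD2, pre-treated with PDE inhibitor Ro20-1724 (0.1 mM final) and compound 10 min at room temperature, then stimulated with NKH477 (200nM […]) for 30 min. cAMP read by HTRF (665/620 nm).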

[18] = biological target: D(2) dopamine receptor (Homo sapiens) (UniProt P14416); assay: Dopamine D2 receptor (DRD2) small molecule antagonists, cell-based qHTS assay (AID 1963595; active = well fitted inhibition curve with a large enough effect in the signal ratio in the repeat runs, with a control signal flat; the % refers to the signal ratio)
Method in brief: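 HTRF cAMP read-out at 665 and 620 nm emission (340 nm excitation). Antagonist mode: compounds were tested against 12 nM quinpirole in DRD2-HEK293 cells, with 200 nM NKH477 raising cAMP and 0.1 mM Ro20-1724 blocking its breakdown.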

[19] = p53 small molecule agonists, cell-based qHTS assay with rat liver microsomes: qHTS cell viability counter screen (AID 1963580); also: nearly all actives have a fitted effect of over 45% in size
Method in brief: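 After the beta-lactamase ratio was read, CellTiter-Glo was added to the same wells and luminescence measured at 30 min; cells had been treated 16 h at 37 C with compounds, rat liver microsomes and NADPH (0.5 mg/mL final each).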

[20] = biological target: Beta-2 adrenergic receptor (Homo sapiens) (UniProt P07550); assay: Adrenergic beta2 receptor (ADRB2) small molecule agonists, cell-based qHTS assay (AID 1963593);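 also: CHO cells stably overexpressing human ADRB2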
Method in brief: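 CHO cells stably over-expressing ADRB2 were plated overnight at 37C, then dosed with compounds plus a stimulation mix containing 100uM IBMX and 25uM Ro-20-1724 for 0.5hr at room temperature. cAMP was measured by HTRF competition, 1hr.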

Measured: Potency

CCCCCCOC(=O)CCCCC
not listed: [19] | [20]
inactive: all other assays above

Cc1ccc2oc(CN(Cc3ccccc3)C(=O)Nc3c(F)cc(F)cc3F)c(-c3ccc(Cl)cc3)c2c1
not listed: [7] | [12] | [13] | [14] | [16]
inactive: all other assays above

CC(C(=O)O)c1ccc(CC2CCCC2=O)cc1 (stereo not drawn)
not listed: [7] | [9] | [10] | [11] | [12] | [13] | [20]
inactive: all other assays above

CCCCCCCCCCCCN(CCO)CCO
inactive: [2] | [3] | [4] | [5] | [6] | [13] | [17] | [18]
active: [1] 30.5 µM | [7] 45.6 µM | [11] 48.8 µM | [12] 11.8 µM
